Sampled rows, rich in hits. Any-hit rate of the full collection: about 1.8%.
GSTO1 inh – inhibitors of recombinant GSTO1, primary screen, counter-screen for RBBP9 inhibitor project, biochemical, fluorescence polarization | Glutathione S-transferase omega-1 (Homo sapiens), P78417 | inhibition, % at 5.96 µM | AID 1974, 2009 | activity-based probe fluorescence polarization | hit rate 1.1% among 300,000;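 active means inhibition above the campaign mean inhibition plus 3 SD, cut at about 35% in these data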;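 further: 0% = GSTO1-1 with DMSO and 100% = wells lacking GSTO1-1 enzyme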
PAD4 inh – human PAD4 inhibitors, primary screen, biochemical, fluorescence polarization, 1536-well format. Protein-arginine deiminase type-4 (Homo sapiens), Q9UM07. recombinant PAD4, RCA probe fluorescence polarization. AID 485272, 2010. hit rate 0.41% among 330,000. inhibition, % at 6.36 µM;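 active means percent inhibition above a cutoff equal to the mean of all tested compounds plus 3 SD, cut at about 15% in these data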;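 further: 0% = PAD4 with RCA probe and DMSO and 100% = probe without PAD4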
LYPLA1 counter – LYPLA1 inhibitors, primary screen, counter-screen for PME1 inhibitor project, biochemical, fluorescence polarization, FP-Rh probe ABPP | inhibition, % at 5.9 µM | hit rate 0.16% among 320,000 | AID 2174, 2009 | recombinant LYPLA1 | Acyl-protein thioesterase 1 (Homo sapiens), O75608;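 active means inhibition above the mean of all tested compounds plus 3 SD, set per campaign, cut at about 14% in these data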;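 further: inhibitors block serine hydrolase probe labeling of LYPLA1 so polarization falls; 0% = enzyme with DMSO and 100% = wells lacking LYPLA1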
LYPLA2 counter – LYPLA2 inhibitors, primary screen, counter-screen for PME1 inhibitor project, biochemical, fluorescence polarization, FP-Rh probe ABPP | Acyl-protein thioesterase 2 (Homo sapiens), O95372 | recombinant LYPLA2 | inhibition, % at 5.9 µM | hit rate 0.38% among 320,000 | AID 2177, 2009;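 active means inhibition above the screen-wide mean plus 3 SD, limit set per campaign, cut at about 26% in these data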;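 further: 0% = LYPLA2 with DMSO and 100% = wells lacking LYPLA2 enzyme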
Target sequence (O95372 whole entry, looked up): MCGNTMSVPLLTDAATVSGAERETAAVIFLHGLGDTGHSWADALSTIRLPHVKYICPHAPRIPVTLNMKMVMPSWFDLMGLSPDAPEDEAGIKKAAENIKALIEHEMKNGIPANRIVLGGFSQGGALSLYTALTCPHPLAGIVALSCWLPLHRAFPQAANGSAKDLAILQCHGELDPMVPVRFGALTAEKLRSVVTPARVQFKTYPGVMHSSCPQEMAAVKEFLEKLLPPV
PME-1 primary – PME-1 inhibitors via competitive probe labeling, primary screen, biochemical, fluorescence polarization, FP-Rh probe, HTS; Protein phosphatase methylesterase 1 (Homo sapiens), Q9Y570; recombinant PME-1; inhibition, % at 5.9 µM; hit rate 0.53% among 320,000;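 active means inhibition above the campaign mean of all compounds plus 3 SD, cut at about 26% in these data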;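 further: competitive labeling of PME-1 active site by serine hydrolase directed probe; 0% = PME-1 with DMSO and 100% = wells lacking PME-1 enzyme; inhibitors block probe labeling so polarization falls and inhibition rises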
Target sequence (Q9Y570 whole entry, looked up): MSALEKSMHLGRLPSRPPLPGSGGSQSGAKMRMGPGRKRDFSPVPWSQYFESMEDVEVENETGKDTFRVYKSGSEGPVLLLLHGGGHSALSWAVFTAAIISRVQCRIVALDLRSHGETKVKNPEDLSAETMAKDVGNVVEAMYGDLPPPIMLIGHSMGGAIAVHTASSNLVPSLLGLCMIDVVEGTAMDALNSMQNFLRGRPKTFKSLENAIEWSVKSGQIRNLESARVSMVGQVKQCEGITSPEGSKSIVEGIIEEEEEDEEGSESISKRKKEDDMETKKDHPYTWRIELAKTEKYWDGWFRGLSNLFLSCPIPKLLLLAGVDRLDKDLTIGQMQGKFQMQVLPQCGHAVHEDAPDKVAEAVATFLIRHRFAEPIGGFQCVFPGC
Fam108B counter – mouse Fam108B serine hydrolase inhibitors, primary screen, counter-screen for RBBP9 inhibitor project, biochemical, fluorescence polarization | recombinant Fam108B, FP-Rh probe fluorescence polarization | inhibition, % at 9.51 µM | hit rate 0.33% among 300,000;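 active means inhibition above the screen mean inhibition plus 3 SD, computed separately per campaign, cut at about 18% in these data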;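 further: inhibitors lower polarization as less probe binds the enzyme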
Starred values were filed as active, the others as inactive; / = not tested or not shown.

SMILES	GSTO1 inh	PAD4 inh	LYPLA1 counter	LYPLA2 counter	PME-1 primary	Fam108B counter
CC(c1ccco1)N(C(=O)c1ccccc1NS(=O)(=O)c1ccc(Cl)c([N+](=O)[O-])c1)c1ccccn1 (stereo unspecified)	54*	-2	-1	-3	-4	2
Cc1cc(-n2c(C)cc(C(=O)CCl)c2C)no1	83*	3	3	-1	-4	-1
Oc1c(N=Nc2ccc(F)cc2)ccc2ccccc12	9	-6	5	-3	-15	-16
COc1ccc(OC)c(/C=N/NC(=O)CCc2ccc(O)c(O)c2)c1	36*	3	-2	-2	-7	6
O=C1N[C@@H](Cc2ccccc2)C(=O)N2[C@H]1C[C@]1([C@]34C[C@H]5C(=O)N[C@@H](Cc6ccccc6)C(=O)N5[C@H]3N(S(=O)(=O)c3ccccc3)c3ccccc34)c3ccccc3N(S(=O)(=O)c3ccccc3)[C@H]21	-2	-7	-12	-22	-16	-13
COc1cc(OC)c(OC)cc1/C=N/Nc1nc2ccccc2[nH]1	8	3	1	-2	-19	11
NC(=O)c1ccc(Oc2ccc3ccc(=O)oc3c2)c([N+](=O)[O-])c1	-2	0	7	38*	23	6
Cc1[nH]n(-c2ccccc2)c(=O)c1C(C[N+](=O)[O-])c1ccc(Cl)cc1 (stereo unspecified)	61*	-1	2	2	-2	0
Cc1[nH]c2ccccc2c1/C=C/c1nc2ccccc2c(=O)n1CCO	-8	7	-2	1	70*	12
CCN(CC)c1ccc(NC(=O)CSC(=O)c2ccccc2)cc1	/	2	/	/	/	/
CC(C)(C)c1ccc(O)c(N=Cc2cc(Br)ccc2O)c1	35*	-3	3	4	7	-1
CCOC(=O)Nc1nnc(-c2ccccc2OC)s1	-6	6	5	-2	2	15
Cn1c(N/N=C/c2c[nH]c3ccccc23)nc2ccccc21	-18	-6	-3	-1	30*	4
O=C(CN1C(=O)COc2ccccc2C1=O)c1ccc2c(c1)OCCO2	2	-2	-4	9	-2	-3
Cc1ccc(NC(=S)NNC(=S)Nc2cccc(C(F)(F)F)c2)cc1	38*	1	-12	2	25	12
O=C(N/N=C/c1cc2c(cc1Cl)OCO2)c1ccc2c(c1)OCCO2	-1	0	-2	-4	-25	1
COc1ccc(/C=N/NC(=S)Nc2ccccc2[N+](=O)[O-])cc1O	3	-1	-1	1	35*	16
CSc1ccc(-c2sc(Nc3cccc4ccccc34)n[n+]2-c2ccccc2)cc1	37*	-9	-5	-11	3	2
O=C(CN(CC1CCCO1)C(=O)CNS(=O)(=O)c1ccccc1)NCc1ccc(F)cc1 (stereo unspecified)	-3	-4	-2	5	6	2
CC(C)Cc1nnc(NC(=O)CSc2nc(N)cc(=O)[nH]2)s1	47*	0	1	-3	-1	-2
CC(C)(C)c1ccc(COn2c(=O)c(-c3ccco3)[n+]([O-])c3ccccc32)cc1	43*	-3	-2	2	-3	-7
O=C(NCCCN1CCOCC1)c1cc2ccccc2cc1O	-4	0	5	8	3	3
NS(=O)(=O)c1ccc(CCNC(=O)CSc2ncnc3ccccc23)cc1	-4	-1	3	1	7	1
CC(C)c1cc(NC(=O)CCl)on1	104*	0	4	-5	-5	-2
Cc1cc(C)c2c(N)c(C(=O)NN)sc2n1	12	-9	12	5	32*	6
SMILES	GSTO1 inh	PAD4 inh	LYPLA1 counter	LYPLA2 counter	PME-1 primary	Fam108B counter
N#CC1=C(N)C(C#N)(C#N)[C@H](c2cccnc2)[C@H]2CN(C(=O)OCc3ccccc3)CC=C12	21	3	-3	-2	25	-1
COc1ccc2[nH]c(=O)c(CNc3cc(C)ccc3C)cc2c1	1	-3	2	2	3	2
NC(=O)C1CCN(C(=S)NCCc2ccccc2)CC1	11	-4	4	6	2	6
COc1cccc(/C=c2\s/c(=C/C(=O)c3ccc(C)cc3)[nH]c2=O)c1OC	-6	-4	-1	-3	-4	-20
Cc1cc(NC(=O)CSc2nc3ccccc3c(=O)n2C2CCCC2)no1	13	2	-3	-3	27*	1
O=C(CNc1ccc(F)cc1)N/N=C/c1c(O)ccc2ccccc12	12	0	-9	-2	37*	9
COc1cc(OC)cc(-c2nnc(Sc3ccc(C=O)cc3[N+](=O)[O-])o2)c1	18	26*	-1	10	5	14
Cc1cc(C)n2nc(SCC(=O)N(CCC#N)c3ccccc3F)nc2n1	/	0	-1	-3	-1	/
CC1=CC(C)(C)Nc2ccc(OC(=O)CN3C(=O)c4ccccc4C3=O)cc21	56*	-5	-1	-4	6	0
COc1ccc(S(=O)(=O)NC2CCN(Cc3ccccc3)CC2)cc1NC(C)=O	/	1	2	7	4	/
Cc1cc(Oc2ncccc2[N+](=O)[O-])c2cc(Cl)ccc2n1	-10	3	1	5	-2	2
Cc1cc(C)n2[nH]c(=O)c(N=Nc3cccc(Cl)c3)c2n1	24	-1	5	18	5	5
CC1CCN(C(=O)CCc2ccc(Oc3cc([N+](=O)[O-])cc([N+](=O)[O-])c3)cc2)CC1	-4	-1	4	37*	7	4
O=C1c2ccccc2C(=O)c2c1cccc2-n1nnc2ccccc21	-3	-1	3	5	1	-1
Cc1ccc(S(=O)(=O)N/N=C/c2ccccc2O)cc1[N+](=O)[O-]	-5	-2	1	5	4	0
O=C(Cc1cc(=O)[nH][nH]1)N/N=C/c1c(F)cccc1Cl	34	-16	-2	-11	-1	-1
C[C@H]1CN([C@@H](C)CO)C(=O)c2cccc(NC(=O)C3CC3)c2O[C@H]1CN(C)S(=O)(=O)c1cccs1	/	0	/	/	/	/
CSc1ccccc1C(=O)NCCCn1ccnc1	4	6	2	7	144*	-1
O=C(NNc1nc2c(F)cccc2s1)c1cc(=O)c2ccccc2o1	3	-5	0	0	55*	4

Assay outcomes deposited in PubChem BioAssay by The Scripps Research Institute Molecular Screening Center.
